Screening results as filed in PubChem.
GSH bead fluor: GSH bead compound fluorescence profile; GSH beads flow cytometry, compound fluorescence 488/530 nm; hits give high values; fluorescence (KMESF) at 10 µM; 190,000 tested, 0.25% active; in the data active means fluorescence above about 89;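 further: glutathione beads carrying GST-tagged Bcl family fusion proteins plus one bare bead set; values are compound well signal with DMSO vehicle wells as background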
RGS16-Gao: RGS16-Galphao interaction regulator (human). 220,000 tested, 0.38% active. bead-based flow cytometry RGS16-Galphao binding, fluorescence; actives lie on both sides. AID 1441. binding response (% of control), % at 10 µM;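 further: Galphao activated by GDP with aluminum fluoride before binding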
RGS4-Gao reg: human RGS4-Galphao interaction regulation; Multiplexed bead flow cytometry, RGS4-Galphao binding; actives lie on both sides; binding response (% of control), % at 10 µM; AID 1415; 220,000 tested, 0.33% active; P09471; in the data active means binding response below about 49% or above about 150%; inactive means in between;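 further: fluorescent Galphao activated with aluminum fluoride binding bead-coupled RGS4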
RGS8-Gao reg: modulates binding of RGS8 to human Galphao; 220,000 tested, 0.34% active; P09471; response (percent of control binding), % at 10 µM; multiplexed bead flow cytometry; actives lie on both sides; in the data active means response below about 60% or above about 140%; inactive means in between;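 further: Galphao activated as the GDP aluminium fluoride complex binding bead-coupled RGS8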
Avidin bead fluor: avidin bead compound fluorescence profile | Avidin beads, compound fluorescence 488/530 nm, flow cytometry; hits give high values | fluorescence (KMESF) at 10 µM | 220,000 tested, 0.38% active | AID 1775; in the data active means fluorescence above about 47
RGS7-Gao: modulates binding of RGS7 to human Galphao; P09471; Multiplexed bead flow cytometry; actives lie on both sides; binding response (% of control), % at 10 µM; 220,000 tested, 0.35% active; AID 1439; in the data active means binding response below about 49% or above about 150%; inconclusive means no clear call, values can overlap the other calls; inactive means in between;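 further: fluorescent Galphao held in activated GDP-AlF4 state binding bead-coupled RGS7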
RGS-Gao: modulates binding between human RGS4 and Galphao. RGS4–Galpha-o binding response, % at 10 µM. multiplexed bead flow cytometry, RGS–Galpha-o binding. shares compounds with RGS16-Gao. 1,600 tested, 99% active;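 further: fluorescently labeled Galpha-o bound to GDP with aluminium fluoride binding biotinylated RGS beads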
Avidin counter: interferes with biotinylated probe binding to avidin beads; shares compounds with RGS16-Gao; streptavidin beads, fluorescein-biotin binding, flow cytometry; inhibition, % at 10 µM; 1,700 tested, under 10 active;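 active means inhibition above 50%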;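 further: median green fluorescence of gated singlet beads compared with DMSO control wells; 0% = DMSO wells and 100% = complete loss of bead fluorescence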
RGS8-Gao single: confirmation of regulators of human RGS8-Galphao interaction; shares compounds with RGS16-Gao; bead-based flow cytometry RGS8-Galphao binding, fluorescence; actives lie on both sides; binding response (% of control), % at 10 µM; 1,700 tested, 3% active; AID 1836; in the data active means binding response below about 72% or above about 130%; inactive means in between;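 further: Galphao activated as GDP AlF4 complex before binding bead RGS8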
RGS7-Gao confirm: confirmation of regulators of human RGS7-Galphao interaction; shares compounds with RGS16-Gao; AID 1837; bead-based flow cytometry RGS7-Galphao binding; actives lie on both sides; response (percent of control binding), % at 10 µM; 1,700 tested, 7.8% active; in the data active means response below about 75% or above about 130%; inactive means in between;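 further: fluorescent Galphao activated with GDP and aluminum fluoride binding bead-coupled RGS7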
RGS16-Gao single: confirmation of regulators of human RGS16-Galphao interaction; shares compounds with RGS16-Gao; bead-based flow cytometry, RGS16-Galphao binding; actives lie on both sides; response (% of control binding), % at 10 µM; 1,700 tested, 4% active; AID 1838; in the data active means response below about 74% or above about 130%; inactive means in between;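 further: Galphao activated as the GDP aluminium fluoride complex binding bead-coupled RGS16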
RGS4-Gao single: RGS4-Galphao interaction regulation, single point confirmation. 1,700 tested, 4% active. RGS4-Galphao binding, multiplexed bead flow cytometry; actives lie on both sides. shares compounds with RGS16-Gao. binding response (% of control), % at 10 µM; in the data active means binding response below about 74% or above about 130%; inactive means in between
RGS19-Gao single: RGS19-Galphao interaction regulation, single point confirmation. shares compounds with RGS16-Gao. bead-based flow cytometry RGS19-Galphao binding; actives lie on both sides. response (percent of control binding), % at 10 µM. 1,700 tested, 5% active; in the data active means response below about 50% or above about 160%; inactive means in between;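 further: 100% = no compound control and 0% = blank background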
Starred values were filed as active, the others as inactive; [ ] = remark or other dose. Only some compounds are listed: those with a hit (about 1.2% of all), similar ones and a draw of the others. Unless noted, how the calls were made is not given here.

Screening Cc1cc(C)c(-n2nnnc2SC(C)C)c(C)c1 returned GSH bead fluor 13, RGS16-Gao 89, RGS4-Gao reg 96, RGS8-Gao reg 95, Avidin bead fluor 5 and RGS7-Gao 92.
For Cc1cc([N+](=O)[O-])nn1CC(=O)NCCCn1ccnc1 the results were GSH bead fluor 20, RGS16-Gao 133, RGS4-Gao reg 147, RGS8-Gao reg 122, Avidin bead fluor 103*, RGS7-Gao 269*[activator], RGS-Gao 147*, Avidin counter -2, RGS8-Gao single 102, RGS7-Gao confirm 80, RGS16-Gao single 89, RGS4-Gao single 90 and RGS19-Gao single 61.
CCOC(=O)/C=C/C(=O)Nc1ccccc1C(=O)NC1CCCCC1 was read as GSH bead fluor 11, RGS16-Gao 43, RGS4-Gao reg 95, RGS8-Gao reg 78, Avidin bead fluor 2 and RGS7-Gao 94.
Screening CCCCCNC(=O)c1cc(S(=O)(=O)N2CCCC2)ccc1F returned GSH bead fluor 25, RGS16-Gao 22*, RGS4-Gao reg 84, RGS8-Gao reg 65, Avidin bead fluor 5, RGS7-Gao 84, RGS-Gao 84*, Avidin counter 3, RGS8-Gao single 100, RGS7-Gao confirm 98, RGS16-Gao single 102, RGS4-Gao single 99 and RGS19-Gao single 90.
CCc1n[nH]c(=S)n1/N=C/c1cc(Br)c(OC)cc1OC was read as GSH bead fluor 15, RGS16-Gao 99, RGS4-Gao reg 98, RGS8-Gao reg 100, Avidin bead fluor 17 and RGS7-Gao 105.
For Cc1ccc(NC(=O)c2ccc(COc3ccc4c(c3)CCC4)cc2)c(C)c1 the results were GSH bead fluor 18, RGS16-Gao 105, RGS4-Gao reg 102, RGS8-Gao reg 100, Avidin bead fluor 14 and RGS7-Gao 99.
`COc1ccccc1OCc1csc(NC(=O)c2ccco2)n1` gave GSH bead fluor 47, RGS16-Gao -42, RGS4-Gao reg -19*, RGS8-Gao reg 3.4*, Avidin bead fluor -5, RGS7-Gao -7.5*, Avidin counter 1, RGS8-Gao single 105, RGS7-Gao confirm 104, RGS16-Gao single 109, RGS4-Gao single 102 and RGS19-Gao single 116.
CCc1cc2c(=O)c(-c3cnn(-c4ccccc4)c3)c(C)oc2cc1OCC(=O)Nc1cccc(C)c1 was read as GSH bead fluor 5, RGS16-Gao 257*[activator], RGS4-Gao reg 109, RGS8-Gao reg 129, Avidin bead fluor 14, RGS7-Gao 109, RGS-Gao 109*, Avidin counter -1, RGS8-Gao single 104, RGS7-Gao confirm 94, RGS16-Gao single 107, RGS4-Gao single 102 and RGS19-Gao single 134.
Screening Cc1ccc(-n2c(N)c(C(=O)Nc3c(C)n(C)n(-c4ccccc4)c3=O)c3nc4ccccc4nc32)cc1C returned GSH bead fluor 11, RGS16-Gao 106, RGS4-Gao reg 96, RGS8-Gao reg 99, Avidin bead fluor 20 and RGS7-Gao 96.
